# Data reported in PubChem BioAssay (NCI).
# The panel holds about 83,000 compounds, 20% with a hit somewhere; the sample as a whole holds those more often.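 Step 1: grow cells in 96-well plates. Step 2: add test compound at a single concentration. Step 3: incubate 48 h. Step 4: record percent growth.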 Unmarked numbers belong to inactive results. The source made the active and inactive calls. How the source made its calls: active means growth percent below 10; inactive means the rest.
# Test system: HL-60(TB) leukemia
# Test: NCI-60 one-dose screen, 48 h (100 = growth as untreated, 0 = no growth, -100 = all killed)
# Conditions: 10 µM unless noted
row,SMILES,growth
1,COc1ccc(/C=C2\C=C(c3ccccc3)N(CCc3ccccc3)C2=O)cc1OC,19.6%
2,Cc1ccc(Nc2c(C(N)=O)cnc3ccc(S(=O)(=O)Nc4cc(C)on4)cc23)cc1,113%
3,Cc1cc(C)c(NC(=O)c2sc3nc4c(cc3c2N)C(=O)CCC4)c(C)c1,14.6%
4,CCCCCCCCn1ccc2cc(NC(=O)Cn3cc(CN4CCOCC4)nn3)ccc21,97.4%
5,COc1cc(/C=C(\C#N)C(=O)c2ccccc2)ccc1OCc1ccccc1,103%
6,CC1(C)Nc2cccc3c(N=Nc4ccc(N=Nc5ccccc5)c5ccccc45)ccc(c23)N1,86.1%
7,COc1cc(C)ccc1Oc1nc(Nc2ccc(N3CCOCC3)cc2)ncc1NC(=O)Nc1cc(C(F)(F)F)cc(C(F)(F)F)c1,42.4%
8,c1ccc2cc(Cn3cc[n+](Cc4ccc5ccccc5c4)c3)ccc2c1,-33.6% (active)
9,Cn1cc(-c2csc(-c3cn(CCCN4CCCCC4)c4ccccc34)n2)c2cccnc21,-65.2% (active)
10,COc1ccc(/C=C\C(=O)/C=C/c2ccc(OC)cc2)cc1,50.2%
11,O=C(Nc1cccc(Cn2c(=O)[nH]c3ccc(Oc4ncccn4)cc3c2=O)c1)c1cccc(Cl)c1,54.1%
12,O=C(NCCCCO)c1cncnc1Nc1ccc2c(ccn2Cc2cccc(F)c2)c1,100%
13,COC(=O)C(Cc1cn(C(C)=O)c2ccccc12)P(=O)(OC)OC (centres undefined),97.5%
14,Nc1nc2c(c(=O)[nH]1)C(c1ccc3c(c1)OCO3)C=C(C(=O)O)N2 (centres undefined),111%
